Test [1] is described as follows: APR_HepG2_CellCycleArrest_24hr: Apredica 24-hour HepG2 Assay for Cell Cycle Arrest (AID 2282905).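 Further: cell cycle arrest scored as ratio of 2N to 4N nuclear DNA content.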 As to conditions: imaging, actives raise or lower the signal. The essentials: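 Step one: dose HepG2 with test compounds, 0.39–200 uM, 0.5% DMSO, 24 hr. Step two: fix, permeabilize, stain nuclei with Hoechst 33342. Step three: image six fields per well at 20x, quantify DNA content, fit bidirectionally relative to DMSO.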

A short description of test [2]: APR_HepG2_NuclearSize_24hr: Apredica 24-hour HepG2 Assay for Nuclear Size (AID 2282907). As to conditions: high-content imaging, actives raise or lower the signal. In a few lines: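 After fixation and permeabilization, 24-hr-treated HepG2 cells were stained with Hoechst 33342 and imaged on an ArrayScan (20x). Doses spanned 0.39–200 uM in duplicate. Nuclear diameter changes in either direction were fitted relative to 0.5% DMSO controls.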

Test [3] is described as follows: APR_HepG2_CellLoss_24hr: Apredica 24-hour HepG2 Assay for Cell Loss (AID 2282908).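 On AC50: fit in both directions so a hit may be cell loss or gain.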 As to conditions: high-content imaging. In a few lines:
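Duplicate wells received compound at ten concentrations (0.39–200 uM; final DMSO 0.5% v/v). After fixation with formaldehyde, nuclei stained with Hoechst 33342 were imaged at 20x. Loss or gain of cell count was fitted relative to DMSO controls.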

Test [4] can be described thus: APR_HepG2_MicrotubuleCSK_24hr: Apredica 24-hour HepG2 Assay for Microtubule CSK Stabilty (AID 2282909). As to conditions: HepG2 microtubule cytoskeleton imaging, actives raise or lower the signal. In a few lines:
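Microtubule stability is scored from tubulin immunofluorescence in fixed HepG2 cells imaged at 20x. Cells receive ten compound concentrations up to 200 uM for 24 h; taxol and DMSO serve as positive and negative controls.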

A short description of test [5]: APR_HepG2_MitoticArrest_24hr: Apredica 24-hour HepG2 Assay for Mitotic Arrest (AID 2282910). As to conditions: high-content imaging, actives raise or lower the signal. In a few lines:
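High-content imaging of fixed HepG2 cells labeled with Hoechst 33342 and anti-phospho-histone H3, after 24 h treatment. Ten concentrations 0.39 to 200 uM in duplicate, final DMSO 0.5%; changes fitted both directions relative to DMSO.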

Test [6] is described as follows: APR_HepG2_MitoMembPot_24hr: Apredica 24-hour HepG2 Assay for Mitochondrial Membrane Potential (AID 2282911). As to conditions: imaging, actives raise or lower the signal. In a few lines:
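HepG2 cells exposed 24 h to 0.39–200 uM compounds in duplicate, 0.5% v/v DMSO final. MitoTracker Red CMXRos 250 nM loaded 30 min before formaldehyde fixation; high-content imaging at 20x, bidirectional fit versus DMSO.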

A short description of test [7]: APR_HepG2_MitoMass_24hr: Apredica 24-hour HepG2 Assay for Mitochondrial Mass (AID 2282912). As to conditions: high-content imaging, actives raise or lower the signal. The essentials: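 Readout: fluorescence of MitoTracker Red CMXRos (250 nM, added 30 min pre-fixation) in fixed HepG2 cells imaged by HCS. Exposure lasted 24 hr at 0.39–200 uM; increases and decreases were both fitted relative to DMSO.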

A short description of test [8]: APR_HepG2_p53Act_24hr: Apredica 24-hour HepG2 Assay for p53 Activation (AID 2282913).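 Further: p53 protein immunofluorescence averaged per cell in HepG2 with Hoechst nuclei.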 As to conditions: high-content imaging, actives raise or lower the signal. The essentials:
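HepG2 cells exposed 24 h to compounds at 0.39–200 uM in duplicate, 0.5% v/v DMSO final; fixed, permeabilized, stained with anti-p53 antibody and Hoechst 33342; fluorescence imaging; bidirectional curve fit versus DMSO.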

Test [9] can be described thus: APR_HepG2_CellLoss_72hr: Apredica 72-hour HepG2 Assay for Cell Loss (AID 2282915). As to conditions: high-content imaging. In a few lines: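 Cell number comes from Hoechst 33342-labelled nuclei, imaged at 20x after 3.7% formaldehyde fixation. Dosing was 0.39–200 uM, ten concentrations in duplicate, 0.5% DMSO final, for 72 h. Bidirectional fit relative to DMSO baseline.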

Test [10] can be described thus: APR_HepG2_P-H2AX_72hr: Apredica 72-hour HepG2 Assay for H2AX Phosphorylation (AID 2282916).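 Further: phospho-histone H2A.x immunostain intensity per cell marking DNA damage.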 As to conditions: imaging, actives raise or lower the signal. In a few lines: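 Phospho-H2A.x imaging endpoint in HepG2 after 72 hr compound exposure (0.39–200 uM, duplicate wells). Activity derived by bidirectional curve fitting with DMSO as baseline.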
Test [11] in a line: APR_HepG2_MitoMembPot_72hr: Apredica 72-hour HepG2 Assay for Mitochondrial Membrane Potential (AID 2282917). As to conditions: imaging, actives raise or lower the signal. The essentials: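 Membrane potential read by MitoTracker Red CMXRos (250 nM, 30 min, pre-fixation) fluorescence imaging of HepG2 after 72 hr exposure. Ten concentrations, 0.39–200 uM, duplicate wells, 0.5% DMSO; fitted in both directions against DMSO baseline.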

Test [12] in a line: APR_HepG2_MitoticArrest_72hr: Apredica 72-hour HepG2 Assay for Mitotic Arrest (AID 2282918). As to conditions: high-content imaging, actives raise or lower the signal. In a few lines: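 HepG2 cells treated 72 h at 0.39–200 uM, 0.5% DMSO final; formaldehyde-fixed, stained with Hoechst 33342 and phospho-histone H3 antibody, imaged by high-content fluorescence; bidirectional fit versus DMSO.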

The nature of test [13]: APR_HepG2_MicrotubuleCSK_72hr: Apredica 72-hour HepG2 Assay for Microtubule CSK Stabilty (AID 2282919). As to conditions: HepG2 microtubule cytoskeleton, high-content imaging, actives raise or lower the signal. The essentials:
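High-content imaging of alpha-tubulin staining in fixed HepG2 cells after 72 hr treatment with ten concentrations from 0.39 to 200 uM (0.5% DMSO). Fitting was bidirectional against DMSO; taxol served as positive control.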

Test [14] is described as follows: APR_HepG2_P-H2AX_24hr: Apredica 24-hour HepG2 Assay for H2AX Phosphorylation (AID 2282920). As to conditions: high-content imaging, actives raise or lower the signal. The essentials:
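HepG2 cells dosed 24 h at 0.39–200 uM (10 points, duplicate, 0.5% DMSO final). Formaldehyde-fixed and permeabilized, then immunostained for phospho-H2A.x with Hoechst. Fluorescence quantified by high-content imaging, fitted bidirectionally versus DMSO.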

A short description of test [15]: APR_HepG2_StressKinase_72hr: Apredica 72-hour HepG2 Assay for Stress Kinase (AID 2282921). As to conditions: HepG2 stress kinase (phospho-c-Jun) imaging, actives raise or lower the signal. In a few lines: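 Stress kinase signal reflects nuclear phospho-c-Jun staining in fixed, permeabilized cells exposed 72 h to compound at 0.39–200 uM; DMSO-normalized, fitted for increases or decreases.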

Test [16] in a line: APR_HepG2_StressKinase_24hr: Apredica 24-hour HepG2 Assay for Stress Kinase (AID 2282922). As to conditions: HepG2 stress kinase (phospho-c-Jun) imaging, actives raise or lower the signal. The essentials:
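High-content imaging of phospho-c-Jun immunofluorescence in fixed, permeabilized HepG2 cells after 24 h dosing. Ten concentrations, 0.39 to 200 uM, run in duplicate at 0.5% v/v DMSO; gain or loss of signal versus DMSO.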

The nature of test [17]: APR_HepG2_p53Act_72hr: Apredica 72-hour HepG2 Assay for p53 Activation (AID 2282923).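 Further: average cellular p53 protein immunofluorescence intensity in HepG2 cells.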 As to conditions: high-content imaging, actives raise or lower the signal. The essentials:
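Fixed-cell p53 staining (sheep primary, Cy5 secondary) measured by fluorescence imaging following 72 hr treatment at 0.39–200 uM in 0.5% DMSO; DMSO served as negative control and baseline.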

Test [18] can be described thus: APR_HepG2_MitoMass_72hr: Apredica 72-hour HepG2 Assay for Mitochondrial Mass (AID 2282924).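 Further: MitoTracker Red CMXRos stain intensity per cell imaged as mitochondrial mass.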 As to conditions: high-content imaging, actives raise or lower the signal. In a few lines:
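Readout is imaged MitoTracker Red (250 nM, 30 min, pre-fixation) signal, fitted bidirectionally against DMSO baseline. Human HepG2 liver cells received compound 0.39–200 uM in duplicate for 72 hr, final DMSO 0.5%.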

A short description of test [19]: APR_HepG2_NuclearSize_72hr: Apredica 72-hour HepG2 Assay for Nuclear Size (AID 2282925). As to conditions: high-content imaging, actives raise or lower the signal. In a few lines: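 Nuclear size was read by high-content imaging of Hoechst 33342 stain after formaldehyde fixation. Compounds ran 72 h on HepG2 at 0.39 to 200 uM, with final DMSO 0.5% v/v. Curves fitted both directions relative to DMSO control.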

Test [20] is described as follows: APR_HepG2_CellCycleArrest_72hr: Apredica 72-hour HepG2 Assay for Cell Cycle Arrest (AID 2282914). As to conditions: high-content imaging, actives raise or lower the signal. The essentials:
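HepG2 cells exposed 72 h in duplicate to 0.39–200 uM compound, 0.5% DMSO final. Formaldehyde-fixed, Hoechst 33342-stained nuclei imaged at 20x, six fields per well; DNA content per valid cell quantified by cell-cycle image analysis, bidirectional fit versus DMSO.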

Calls of active or inactive are those of the source. How the source made its calls: active means hit-call score of the fitted dose curve at least 0.9, where 1 is the maximum; inactive means score below 0.9.

In the case of `[As]#[In]`, the compound was classed as inactive in test [1], in test [2], in test [3], in [4], in test [5] and in test [6]. The compound was called inactive in [7], in test [8], in [9], in [10], in test [11] and in [12]. Further, the result in test [13], in test [14], in [15], in test [16], in test [17] and in test [18] was inactive. Besides, the compound was called inactive in [19].
In general, AC50 refers to the concentration giving half of the maximal activity seen. For `CCCCCOC(=O)c1ccccc1C(=O)OCCCCC`, the result in [1], in test [2], in [3], in [4], in [5] and in [6] was inactive. For the same compound, the outcome in test [7], in test [8], in [10], in test [11], in [12] and in test [13] was inactive. For the same compound, the compound was classed as inactive in test [14], in test [15], in test [16], in [17], in test [18] and in test [19]. In [9], the AC50 was 106 µM (active).
As to `c1ccc(NNc2ccccc2)cc1`, the call in [1], in test [2], in test [3], in test [4], in test [5] and in [6] was inactive. Moreover, the result in test [7], in [11], in test [13], in [14], in test [15] and in test [16] was inactive. In addition, the compound was classed as inactive in [19]. The concentration at half-maximal activity (AC50) was 110 µM (active) in test [8]; 97.9 µM (active) in test [9]; 100 µM (active) in test [10]; 100 µM (active) in test [12]; 98.9 µM (active) in test [17]; 150 µM (active) in test [18].
Take `CC(C)(C)C(O)(CCc1ccc(Cl)cc1)Cn1cncn1` (centres undefined): the compound was called inactive in test [1], in [2], in test [6], in test [11] and in [19]. Moreover, the half-maximal activity concentration (AC50) in [3] was 104 µM (active); in test [4] it was 115 µM (active); in test [5], 107 µM (active); in test [7], 124 µM (active); in [8], 110 µM (active); in test [20], 102 µM (active). Further, the AC50 in test [9] was 116 µM (active); in test [10] it was 111 µM (active); in [12], 99.6 µM (active); in [14], 113 µM (active); in test [15], 113 µM (active); in [16], 108 µM (active). In addition, the concentration at half-maximal activity (AC50) in test [17] is 121 µM (active); in [18], 105 µM (active).
As for `CCCCCCCCn1sccc1=O`, the AC50 in test [1] was 6.2 µM (active); in test [2], 10.7 µM (active); in test [3], 16.1 µM (active); in [4], 79.4 µM (active); in test [5], 7.54 µM (active); in test [6], 53.4 µM (active). For the same compound, the AC50 in [8] is 3.62 µM (active); in test [9] it was 5.76 µM (active); in [10] it was 4.92 µM (active); in test [11], 96.1 µM (active); in test [12] it was 3.77 µM (active); in test [14] it was 6.1 µM (active). Also, the AC50 in test [15] is 5.97 µM (active); in test [16], 3.47 µM (active); in [17] it was 3.54 µM (active); in test [18] it was 3.51 µM (active). Besides, the call in test [7], in test [20] and in test [19] was inactive.
With `[O-][Cl+]O`, the result in test [1], in [2], in test [7], in test [8], in [10] and in test [11] was inactive. Moreover, the compound was called inactive in [12], in [13], in test [15], in [17] and in test [18]. Further, the AC50 in test [3] is 70.7 µM (active); in [4], 73.3 µM (active); in test [5], 93.6 µM (active); in [6], 62.5 µM (active); in test [9], 97.5 µM (active); in test [14], 66.5 µM (active). In addition, the AC50 in test [16] was 110 µM (active); in [19], 157 µM (active).

For the origin of these results see PubChem BioAssay (EPA / NIEHS).
